Screens: PubChem BioAssay, National Center for Advancing Translational Sciences (NCATS)
Most compounds without a hit are left out; they make up all but 4.4% or so of the library.
TRHR PAM = qHTS for Small Molecule Agonists and Allosteric Enhancers of Human TRH Receptor: Primary Screen for Enhancers. actives 0.66% (n = 360,000). TRHR cells, fluo-8 calcium fluorescence, EC20 TRH enhancement. enhancement, % at 2 µM. Thyrotropin-releasing hormone receptor (Homo sapiens), P34981; in the data active = enhancement above about 30%; note: 0% is about no effect
Target sequence (P34981 whole entry, looked up): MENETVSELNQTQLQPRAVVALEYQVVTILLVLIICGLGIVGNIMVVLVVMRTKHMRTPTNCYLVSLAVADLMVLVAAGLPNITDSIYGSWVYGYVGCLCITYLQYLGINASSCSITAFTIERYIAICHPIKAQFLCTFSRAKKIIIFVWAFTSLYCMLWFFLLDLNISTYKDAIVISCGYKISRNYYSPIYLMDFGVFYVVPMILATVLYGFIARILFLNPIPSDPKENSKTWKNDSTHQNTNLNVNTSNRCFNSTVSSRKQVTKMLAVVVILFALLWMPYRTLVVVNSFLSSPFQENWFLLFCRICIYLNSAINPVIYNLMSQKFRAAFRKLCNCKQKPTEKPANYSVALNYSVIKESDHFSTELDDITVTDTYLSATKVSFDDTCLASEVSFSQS
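TRHR-expressing cells loaded with fluo-8 calcium dye were read kinetically (ex 480/em 530) during compound addition, then stimulated with an EC20 of TRH (10 nM final). Enhancement of the Gq-mediated intracellular calcium response was scored.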
TRHR ag = qHTS for Small Molecule Agonists and Allosteric Enhancers of Human TRH Receptor: Primary Screen for Agonists | actives 0.18% (n = 360,000) | TRHR cells, calcium flux fluo-8, FDSS agonist mode | Thyrotropin-releasing hormone receptor (Homo sapiens), P34981 | activation, % at 2 µM; note: 0% is about no effect
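Fluo-8-loaded TRHR cells; 10 s baseline, compound added, kinetic Ca2+ fluorescence read 1/s, agonist mode.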
D1 ag = Allosteric Agonists of the Human D1 Dopamine Receptor: qHTS; activation, % at 2 µM; D(1A) dopamine receptor (Homo sapiens), P21728; actives 1% (n = 360,000); HEK293 T-REx D1 cells, calcium flux, agonist mode; note: 0% is about no effect
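Inducible HEK293 T-REx D1 cells, force-coupled to calcium signalling, were plated at 4000 cells/well with tetracycline and held overnight at 30 C. After no-wash calcium dye loading, compound-evoked calcium rise over 180 s flagged agonists.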
D1 antagonist = Antagonist of Human D 1 Dopamine Receptor: qHTS | HEK293 TREx D1 cells, calcium flux, dopamine EC80; hits give low values | activity change, negative = inhibition, % at 10 µM | actives 3.2% (n = 360,000) | AID 504652, 2011; in the data active = activity change below about -30%; note: % is set by controls: 0 for no effect and ±100 for the full control effect
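Allosteric or orthosteric antagonism assessed as attenuation of the calcium response to EC80 dopamine, added 180 s after compound, in induced HEK293 Trex D1 cells loaded with no-wash calcium dye.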
USP1-UAF1 inh = Inhibitors of USP1/UAF1: Primary Screen; Ubiquitin carboxyl-terminal hydrolase 1 (Homo sapiens), O94782; actives 0.23% (n = 390,000); Potency, µM (doses to about 57.1 µM), inactives show at the highest dose activity change, negative = inhibition, usual class: inhibitors; AID 743255, 2014; recombinant USP1/UAF1, Ub-Rhodamine cleavage fluorescence; active = well fitted inhibition curve with a large enough effect; note: potency is the fitted concentration of half-maximal effect; % is set by controls: 0 for no effect and ±100 for the full control effect; nearly all actives have a fitted effect of over 60% in size
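1 nM enzyme complex + cpd, 15 min RT; start with Ub-Rho 150nM final; kinetic fluorescence ex 480/em 540, 6 reads q60 s. Buffer 50mM HEPES pH 7.8, 0.5mM EDTA, 0.1 mg/ml BSA, 1mM TCEP, 0.01% Tween-20.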
D1 potentiator = Potentiators of Human D1 Dopamine Receptor: qHTS; potentiation, % at 10 µM; D(1A) dopamine receptor (Homo sapiens), P21728; AID 504651, 2011; HEK293 TREx D1 cells, calcium flux, dopamine EC20 potentiation; actives 0.036% (n = 360,000); in the data active = potentiation above about 30%; note: 0% is about no effect
Numbers without * were called inactive; ? = inconclusive; / = not tested or not shown; ! = not active in a repeat. Cut-off read from the data, not from the text of the source, unless noted: active = activation above about 30%; inactive = the rest.

SMILES	TRHR PAM	TRHR ag	D1 ag	D1 antagonist	USP1-UAF1 inh	D1 potentiator
O=C(c1ccco1)N(Cc1cccnc1)c1nc2ccc(F)cc2s1	7	-1	2	/	-23%	-4
COC(=O)c1ccccc1NC(=O)C1=CC(c2ccc3c(c2)OCO3)=NS(=O)(=O)N1C	3	0	0	-8	6%	2
Cc1cccc(NS(=O)(=O)c2cc3c4c(c2)CC(=O)N4CCC3)c1C	-6	0	1	-11	-6%	-1
CCOC(CNC(=O)c1ccc(N2CCc3ccccc32)c([N+](=O)[O-])c1)OCC	-8	0	12	-37*	-15%	-9
Cc1ccc2c(c1)c(=O)c(C(=O)c1ccc3c(c1)OCO3)cn2Cc1cccc(F)c1	4	0	2	-66*	-20%	-3
CCNC(=O)C/C(C)=N/NC(=O)C12CC3CC(CC(C3)C1)C2	0	0	0	-32*	2%	-4
Cc1cccc(OCc2cc(=O)n3c4c(sc3n2)CCCC4)c1C	-2	0	3	-28	-19%	-3
COc1ccc(CCC(C)NCc2cc(OC)cc(OC)c2)cc1 (configuration not stated)	14	0	8	-29	-21%	-6
COc1ccccc1CCNCc1ccc(OC)c(OCc2ccccc2)c1	0	1	62*	-58*	-6%	-12
OC(CNC1CCCC1)COc1ccccc1Br (configuration not stated)	8	-1	13	-36*	4%	-8
CC(C)[C@H](N)c1nnc(SCc2ccc(Cl)cc2)o1	1	0	3	6	-12%	6
CC1CCN(C(=O)CN(C)S(=O)(=O)c2cccc3nsnc23)CC1	2	-1	4	-14	-1%	-2
O=C(COC(=O)Cc1ccccc1F)Nc1ccc2c(c1)OCO2	-6	-1	5	-37*	?	-4
COc1cccc2cc(C(=O)NCCc3ccccc3)oc12	7	2	57*	-34*	-18%	-6
CCC(C)(C)NC(=O)Cn1c(=O)ccc2cc(S(=O)(=O)N3CCC(C)CC3)ccc21	-7	1	-1	2	-4%	-2
NC(=O)COc1ccc(-c2noc(COc3ccc(Cl)cc3)n2)cc1	2	3	0	24	-8%	0
Cc1onc(-c2c(Cl)cccc2Cl)c1C(=O)N1CCCc2ccccc21	0	-1	139*	18	-12%	1
CC(=O)c1cccc(NC(=S)N2CCc3ccccc32)c1	-6	-1	2	-32*	-6%	1
O=C(NCc1ccccc1C(F)(F)F)C1CC(c2cccc(F)c2)=NO1 (configuration not stated)	-1	0	1	-91*	-21%	-9
O=C(O)c1cc(-c2ccc(/C=c3\sc4nc5ccc(Br)cc5n4c3=O)o2)ccc1Cl	8	8	36*	7	/	1
CC(CN1CCN(CCOCCO)CC1)CN1c2ccccc2Sc2ccc(Cl)cc21 (configuration not stated)	/	/	/	/	-24%	/
CC1=C(C(=O)Nc2ccccc2)C(c2ccc(C)o2)n2ncnc2N1 (configuration not stated)	3	-1	2	-60*	-7%	-12
O=C(Nc1cccc(CNCCc2c[nH]c3ccccc23)c1)c1ccccc1Cl	0	1	32*	-41*	-19%	-7
O=C(NCCc1ccc(Cl)cc1)c1ccc(CSCc2ccccc2Cl)o1	-4	2	31*	-20	-17%	-2
CCOC(=O)c1cc(-c2ccccc2)n(CC(=O)N(C)c2ccc(OC)cc2)c1C	0	0	2	3	-5%	-2
SMILES	TRHR PAM	TRHR ag	D1 ag	D1 antagonist	USP1-UAF1 inh	D1 potentiator
COc1ccc(NS(=O)(=O)c2ccc(N3CCCC3)c(NC(=S)Nc3cccc(C)c3C)c2)cc1	-9	0	3	5	-11%	-9
C/C(=N\Nc1nc2ccccc2[nH]1)c1ccc(C)o1	2	0	3	-52*	2%	-9
COc1ccc(CN(C)C(=O)c2cccc(S(=O)(=O)N3CCN(c4ccccc4)CC3)c2)c(OC)c1OC	3	0	0	-33*	2%	-9
COc1cc(CCC(=O)OCC(=O)Nc2ccc(Br)cc2F)cc(OC)c1OC	-9	0	9	-5	-21%	/
Cc1ccc(CN(C)c2ccc(S(=O)(=O)N3CCCC3)cn2)cc1	/	/	/	/	-18%	/
CCOC(=O)CSc1nc2ccccc2c(=O)n1CCc1ccc(OC)c(OC)c1	-6	0	12	7	-2%	0
Cc1cc(C)cc(OCCn2ccnc2)c1	35*	0	2	29	-11%	-2
Cc1ccc(NC(=O)CSc2nnc(COc3ccc(Cl)cc3)o2)cc1	2	-1	0	8	-5%	2
Cc1ccc(CNCc2cc(Cl)ccc2O)cc1	1	1	60*	2	-12%	0
Cc1cc2[nH]c(=O)c(=O)[nH]c2cc1S(=O)(=O)N1CCN(c2cccc(C(F)(F)F)c2)CC1	7	-1	2	-62*!	-2%	-9
COc1cccc(-c2cnc(NCc3ccccc3Cl)n2C)c1	-7	2	11	15	-12%	-4
COc1ccccc1NC(=O)c1sc2nc3n(c(=O)c2c1C)N=C(c1cccc(Br)c1)CS3	4	0	3	-12	-12%	-3
COc1cccc(NC(=O)/C(C#N)=C/c2c(C)n(Cc3ccccc3)c3ccccc23)c1	-1	7	20	-1	?	-1
COc1ccc(N/C(N)=N/c2nc(C)cc(C)n2)cc1	/	/	/	/	-24%	/
COc1ccccc1CNC(=O)C(CCSC)NS(=O)(=O)c1ccc2c(c1)oc(=O)n2C (configuration not stated)	4	1	0	4	-6%	9
COc1cc(NC(=O)c2ccc(-c3nc(COc4ccccc4)c(C)o3)cc2)cc(OC)c1	4	2	8	-14	?	-3
Cc1ccc(-c2c(CN3CCN(c4cccc(C)c4)C(C)C3)csc2C)cc1 (configuration not stated)	4	0	1	-23	-11%	2
